Algae TAG accum: inducers of TAG accumulation in Chlamydomonas, primary screen, qHTS, Chlamydomonas reinhardtii; calls only at 10 µM (by protocol); actives 0.84% (n = 44,000); Nile Red fluorescence, 72 h; call rule not given here;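 further: hits raise Nile Red signal meaning more stored TAG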
Numbers without * were called inactive; i = inactive; + = active, no number. Many of the other results were omitted from the sample, so hits are more common in it than they were.

SMILES	Algae TAG accum
Clc1ccc(N2CCN(Cc3ccc4c(c3)OCO4)CC2)cc1	+
Cc1cccc(N2CCN(Cc3ccccc3)CC2)c1C	i
O=[N+]([O-])c1ccccc1CN1CCN(Cc2ccc(F)cc2)CC1	i
CCOc1ccccc1N1CCN(Cc2cc(F)ccc2F)CC1	i
COc1ccc(CN2C[C@@H]3C[C@@H](C2)c2cccc(=O)n2C3)cc1Br	i
CSc1ccc(CN2CCN(c3ccccc3C)CC2)cc1	i
O=c1c2ccccc2nc(/C=C/c2cccc([N+](=O)[O-])c2)n1-c1ccccn1	i
CCCCn1c(=O)c(C(=O)Nc2ccc(O)cc2)c(O)c2ccccc21	i
Fc1ccccc1N1CCN(Cc2ccc(Cl)cc2)CC1	i
CC(C)c1ccc(CN2CCN(c3ccccc3)CC2)cc1	i
Oc1cccc(CN2CCN(c3ccc(F)cc3)CC2)c1	i
CC12CCC(O)C[C@@H]1CCC1C2CCC2(C)C1CC[C@]2(C)O (stereo not given in full)	i
Cc1ccc(C)c(N2CCN(Cc3ccccc3)CC2)c1	i
CN1CCN(c2ccc([N+](=O)[O-])c(N3CCCCC3)c2)CC1	+
COc1cc(CN2CCN(Cc3ccccc3)CC2)cc(OC)c1	+
COc1ccc(CN2CCN(c3cccc(OC)c3)CC2)cc1	i
Oc1c(Cl)cc(Cl)cc1CN1CCN(c2ccccc2F)CC1	i
O=c1c2ccccc2nc(/C=C/c2ccc3c(c2)OCO3)n1-c1ccccc1Cl	i
CCN1CCN(Cc2cccc(Br)c2)CC1	i
COc1ccccc1N1CCN(Cc2ccc(C)cc2)CC1	+
CC1CN(c2ccc([N+](=O)[O-])c(N3CCOCC3)c2)CCN1 (stereo not given)	i
N/C(=N/[N+](=O)[O-])Nc1ccc(NC(=O)Nc2ccccc2)cc1	i
CN1CCN(Cc2c(F)cccc2F)CC1	i
Cc1ccccc1N1CCN(Cc2ccc(F)c(Br)c2)CC1	i
OC1(C(O)(C#CCN2CCCCC2)c2ccccc2)CCCC1 (stereo not given)	i
SMILES	Algae TAG accum
COc1ccc(N2CCN(Cc3cc(Br)ccc3OC)CC2)cc1	i
CCc1ccc(CN2CCN(CC)CC2)cc1	+
COc1cc(CNCCc2ccc(Cl)cc2)cc(OC)c1O	i
Cc1ccccc1N1CCN(Cc2ccc(Br)cc2)CC1	i
COc1ccccc1N1CCN(Cc2ccc(O)cc2)CC1	+
CCc1ccc(CN2CCN(C(C)C)CC2)cc1	i
O=[N+]([O-])c1ccc(CN2CCN(c3ccc(F)cc3)CC2)cc1	+
Fc1ccc(CN2CCN(c3ccccc3)CC2)cc1	i
CCCCOc1ccc(CN2CCN(CC)CC2)cc1	i
Cc1ccc(CN2CCN(C(=O)Cc3ccccc3)CC2)cc1	i
COc1ccccc1N1CCN(Cc2ccc(F)c(Br)c2)CC1	i
Fc1ccc(CN2CCN(c3cccc(Cl)c3)CC2)c(F)c1	i
c1ccc2c(CCNCc3c[nH]c4ccccc34)c[nH]c2c1	i
CC(C)c1ccc(CN2CCN(C)CC2)cc1	+
CSc1ccc(CNCCc2ccc3c(c2)OCO3)cc1	i
CCCCn1c(C=O)nc2ccccc21	i
COc1cccc(N2CCN(Cc3ccc([N+](=O)[O-])cc3)CC2)c1	+
Cc1ccc(CN2CCN(C)CC2)cc1	i
COc1ccc(CN2CCN(c3ccccc3F)CC2)c(C)c1C	i
CCOc1ccccc1CN1CCN(c2ccccc2OC)CC1	i
Cc1ccccc1SCC(=O)O	i
Fc1ccc(CN2CCN(c3ccccc3Cl)CC2)cc1	+
Nc1ccc(Cl)cc1C(=O)c1ccccc1	i
COc1cc2[nH]c(=O)n(-c3ccccc3F)c(=O)c2cc1OC	i
Clc1cccc(CN2CCN(Cc3ccc4c(c3)OCO4)CC2)c1	i
CN=C1CN=C(c2ccccc2)c2cc(Cl)ccc2N1	i
CSc1ccc(CN2CCCCC2c2cccnc2)cc1 (stereo not given)	i
C(#CCN1CCOCC1)COc1ccccc1	i
COc1cccc(CN2CCN(Cc3ccccc3)CC2)c1	i
Oc1ccc(CN2CCN(c3ccccc3)CC2)cc1	+
